The campaign covered roughly 5,500 compounds. About 2,000 (36%) were called active. Inconclusive results (about 18%) are left out. Rule as the data show it: active = normalized growth mostly below about 0.91 (no sharp cut-off); inconclusive = no clear call, values can overlap the other calls; inactive = mostly above about 0.92. Some of the results follow.
Test: chemical genetic growth profiling, strain panel (AID 1159580);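 also: tested at 20 µM; growth read once vehicle control cultures reached saturation at 30 °C; 1 = growth at the plate median or of vehicle wells; lower values mean less growth of the strain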
Conditions: growth OD
[1] = S. cerevisiae deletion strains, locus YAL013W, strain DEP1, active compounds read low
[2] = S. cerevisiae deletion strains, locus YBR229C, strain ROT2, active compounds read low
[3] = S. cerevisiae deletion strains, locus YDL101C, strain DUN1, active compounds read low
[4] = S. cerevisiae deletion strains, locus YDR150W, strain NUM1, active compounds read low
[5] = S. cerevisiae deletion strains, locus YEL061C, strain CIN8, active compounds read low
[6] = S. cerevisiae deletion strains, locus YGR078C, strain PAC10, active compounds read low
[7] = S. cerevisiae deletion strains, locus YHR030C, strain SLT2, active compounds read low
[8] = S. cerevisiae deletion strains, locus YHR087W, strain rtc3, active compounds read low
[9] = S. cerevisiae deletion strains, locus YJR043C, strain POL32, active compounds read low
[10] = S. cerevisiae deletion strains, locus YJR075W, strain HOC1, active compounds read low
[11] = S. cerevisiae deletion strains, locus YKL190W, strain CNB1, active compounds read low
[12] = S. cerevisiae deletion strains, locus YLR039C, strain RIC1, active compounds read low
[13] = S. cerevisiae deletion strains, locus YLR058C, strain SHM2 (second series), active compounds read low
[14] = S. cerevisiae deletion strains, locus YLR085C, strain ARP6, active compounds read low
[15] = S. cerevisiae deletion strains, locus YLR262C, strain YPT6, active compounds read low
[16] = S. cerevisiae deletion strains, locus YML094W, strain GIM5, active compounds read low
[17] = S. cerevisiae deletion strains, locus YMR219W, strain ESC1, active compounds read low
[18] = S. cerevisiae deletion strains, locus YMR263W, strain SAP30, active compounds read low
[19] = S. cerevisiae deletion strains, locus YMR307W, strain GAS1, active compounds read low
[20] = S. cerevisiae deletion strains, locus YNL153C, strain GIM3, active compounds read low
[21] = S. cerevisiae deletion strains, locus YNL298W, strain CLA4 (second series), active compounds read low
[22] = S. cerevisiae deletion strains, locus YNL322C, strain KRE1, active compounds read low
[23] = S. cerevisiae deletion strains, locus YNR030W, strain Alg12, active compounds read low
[24] = S. cerevisiae deletion strains, locus YOL006C, strain TOP1, active compounds read low
[25] = S. cerevisiae deletion strains, locus YPL055C, strain LGE1, active compounds read low
[26] = S. cerevisiae deletion strains, locus YPL241C, strain CIN2, active compounds read low
[27] = S. cerevisiae deletion strains, locus YPR135W, strain CTF4, active compounds read low
[28] = S. cerevisiae strains, strain wild type, active compounds read low
[29] = S. cerevisiae deletion strains, locus YNL128W, strain TEP1, active compounds read low

Measured: normalized growth

COc1cc(/C=C2/N=C(c3ccccc3I)OC2=O)cc(OC)c1OC
inactive: [1] 1 | [2] 1.01 | S. cerevisiae deletion strains, locus YCL061C, strain MRC1, active compounds read low 1.01 | [3] 1.03 | [4] 0.888 | [5] 0.984 | [6] 1 | S. cerevisiae deletion strains, locus YGR229C, strain SMI1, active compounds read low 0.981 | [7] 0.956 | [8] 1.01 | [9] 1 | [10] 1.01 | [11] 0.995 | [12] 0.964 | [13] 0.996 | [14] 1.01 | [15] 0.947 | [16] 1.02 | [17] 1 | [18] 1 | [19] 0.961 | [20] 1.01 | [21] 1.01 | [22] 0.994 | [23] 0.982 | [24] 0.998 | [25] 1.12 | [26] 0.967 | [27] 0.903 | [28] 0.989

COc1cc(/C=C/C=O)cc(OC)c1OC
inactive: [1] 1.03 | S. cerevisiae deletion strains, locus YBR021W, strain FUR4, active compounds read low 1.01 | [2] 1.01 | S. cerevisiae deletion strains, locus YCL029C, strain bik1, active compounds read low 1.03 | S. cerevisiae deletion strains, locus YDL035C, strain GPR1, active compounds read low 1.04 | S. cerevisiae deletion strains, locus YDL074C, strain BRE1, active compounds read low 1.07 | [3] 1.02 | S. cerevisiae deletion strains, locus YDL185W, strain tfp1, active compounds read low 1 | S. cerevisiae deletion strains, locus YDL192W, strain arf1, active compounds read low 1.02 | S. cerevisiae deletion strains, locus YDR101C, strain arx1, active compounds read low 1.02 | S. cerevisiae deletion strains, locus YDR162C, strain NBP2, active compounds read low 1.07 | S. cerevisiae deletion strains, locus YDR318W, strain mcm21, active compounds read low 1.03 | S. cerevisiae deletion strains, locus YDR388W, active compounds read low 1.01 | S. cerevisiae deletion strains, locus YDR502C, strain sam2, active compounds read low 1.02 | S. cerevisiae deletion strains, locus YER110C, active compounds read low 1 | S. cerevisiae deletion strains, locus YER155C, strain BEM2, active compounds read low 1.02 | S. cerevisiae deletion strains, locus YER167W, strain BCK2, active compounds read low 1.02 | S. cerevisiae deletion strains, locus YGL078C, strain dbp3, active compounds read low 1.01 | S. cerevisiae deletion strains, locus YGL086W, strain mad1, active compounds read low 1.02 | S. cerevisiae deletion strains, locus YGL248W, strain PDE1, active compounds read low 1.04 | [6] 1.04 | S. cerevisiae deletion strains, locus YGR135W, strain pre9, active compounds read low 0.998 | S. cerevisiae deletion strains, locus YGR252W, strain gcn5, active compounds read low 1.03 | S. cerevisiae deletion strains, locus YHR079C, strain IRE1 (second series), active compounds read low 1 | S. cerevisiae deletion strains, locus YHR094C, strain hxt1, active compounds read low 0.995 | S. cerevisiae deletion strains, locus YHR129C, strain ARP1, active compounds read low 1.02 | S. cerevisiae deletion strains, locus YHR200W, strain rpn10, active compounds read low 1.01 | S. cerevisiae deletion strains, locus YIL066C, strain RNR3, active compounds read low 1.02 | S. cerevisiae deletion strains, locus YIL073C, strain SPO22, active compounds read low 1.06 | S. cerevisiae deletion strains, locus YIL125W, strain kgd1, active compounds read low 1 | S. cerevisiae deletion strains, locus YIR030C, strain dcg1, active compounds read low 1.01 | S. cerevisiae deletion strains, locus YJL095W, strain BCK1, active compounds read low 1.06 | S. cerevisiae deletion strains, locus YJL134W, strain LCB3, active compounds read low 1.01 | S. cerevisiae deletion strains, locus YJL168C, strain set2, active compounds read low 0.997 | S. cerevisiae deletion strains, locus YJL187C, strain SWE1 (second series), active compounds read low 1.04 | [9] 1.06 | S. cerevisiae deletion strains, locus YKL009W, strain mrt4, active compounds read low 1.01 | S. cerevisiae deletion strains, locus YKL068W, active compounds read low 0.994 | S. cerevisiae deletion strains, locus YKL085W, strain MDH1 (second series), active compounds read low 1.01 | S. cerevisiae deletion strains, locus YKL085W, strain MDH1, active compounds read low 1.01 | [11] 1.01 | S. cerevisiae deletion strains, locus YKR001C, strain vps1, active compounds read low 1.07 | [12] 1.14 | S. cerevisiae deletion strains, locus YLR058C, strain SHM2, active compounds read low 1.03 | S. cerevisiae deletion strains, locus YLR102C, strain apc9, active compounds read low 0.999 | [15] 1.13 | S. cerevisiae deletion strains, locus YLR268W, strain sec22, active compounds read low 1.03 | S. cerevisiae deletion strains, locus YLR342W, strain FKS1 (second series), active compounds read low 1.09 | S. cerevisiae deletion strains, locus YLR371W, strain rom2, active compounds read low 0.991 | S. cerevisiae deletion strains, locus YLR418C, strain cdc73, active compounds read low 1.02 | S. cerevisiae deletion strains, locus YML016C, strain PPZ1, active compounds read low 1.02 | S. cerevisiae deletion strains, locus YML032C, strain rad52, active compounds read low 1.03 | S. cerevisiae deletion strains, locus YML124C, strain tub3, active compounds read low 0.996 | S. cerevisiae deletion strains, locus YMR078C, strain ctf18, active compounds read low 0.994 | S. cerevisiae deletion strains, locus YMR223W, strain ubp8, active compounds read low 1.01 | [18] 1.03 | [19] 1.06 | S. cerevisiae deletion strains, locus YNL067W, strain RPL9B, active compounds read low 1.03 | [29] 1.03 | S. cerevisiae deletion strains, locus YNL233W, strain BNI4, active compounds read low 1.04 | S. cerevisiae deletion strains, locus YNL250W, strain rad50, active compounds read low 1 | S. cerevisiae deletion strains, locus YNL271C, strain bni1, active compounds read low 1 | S. cerevisiae deletion strains, locus YNL298W, strain CLA4, active compounds read low 0.995 | S. cerevisiae deletion strains, locus YNL307C, strain MCK1, active compounds read low 1 | S. cerevisiae deletion strains, locus YNR052C, strain pop2, active compounds read low 1 | [24] 1.22 | S. cerevisiae deletion strains, locus YOL012C, strain htz1 0.967 | S. cerevisiae deletion strains, locus YOL147C, strain pex11, active compounds read low 1.01 | S. cerevisiae deletion strains, locus YOR061W, strain CKA2, active compounds read low 1.04 | S. cerevisiae deletion strains, locus YOR069W, strain VPS5, active compounds read low 1.01 | S. cerevisiae deletion strains, locus YOR136W, strain idh2, active compounds read low 1.01 | S. cerevisiae deletion strains, locus YOR144C, strain elg1, active compounds read low 0.998 | S. cerevisiae deletion strains, locus YOR184W, strain ser1, active compounds read low 1.07 | S. cerevisiae deletion strains, locus YOR316C, strain cot1, active compounds read low 0.988 | [25] 1.08 | [26] 1.01 | S. cerevisiae deletion strains, locus YPR119W, strain clb2, active compounds read low 0.995 | S. cerevisiae deletion strains, locus YPR141C, strain kar3, active compounds read low 1 | S. cerevisiae deletion strains, locus YPR163C, strain tif3, active compounds read low 1.02 | S. cerevisiae deletion strains, locus YPR167C, strain met16, active compounds read low 1.01 | S. cerevisiae deletion strains, strain wtn01, active compounds read low 1.03 | [28] 1.05

COc1cc(/C=C2/SC(=S)NC2=O)cc(OC)c1OC
active: [1] 0.915 | [2] 0.894 | [3] 0.865 | [6] 0.877 | [10] 0.822 | [12] 0.725 | [13] 0.919 | [15] 0.73 | [17] 0.926 | [18] 0.901 | [20] 0.92 | [22] 0.926
inactive: [4] 0.897 | [5] 0.977 | [7] 0.87 | [8] 0.911 | [9] 0.948 | [14] 0.845 | [16] 0.969 | [19] 0.887 | [29] 0.977 | [21] 0.912 | [23] 0.922 | [25] 0.881 | [26] 0.885 | [27] 0.809

From PubChem BioAssay AID1159580 (chemical genetic matrix, 2015)
